From the OligoGym collection come the findings set out here.
Note: reference of the scale not given here.

The first test deals with SPATA2. The test can be described thus: pooled miR-30 sensor sort-seq; sequence = guide strand. The note with it: shRNA.
As to TTGACAGTACAGTAAGAGGGGC, the sensor-assay potency score (higher = more potent) is -0.34.

Consider TGAGACTTTTGAACACTGGGTG, for which the sensor-assay potency score (higher = more potent) was 0.544. Still for that read-out and setting: with TCTGAGCAGCCACACATCCGGC the figure was -1.47. Still for that read-out and setting: to TTGTGAGTGGATTTCTAGCATC belongs -1.52. The same measure, in the same setting: with TGAGTGGATTTCTAGCATCTGC the figure was -1.11; with TTGATGTAGCCCTTGGAGCTGG, -0.512; with TGGAACTGCACGTACTTCCGAA, -0.761.

In the case of TCTTCCAGTAATGTCGACTTGA, the sensor-assay potency score (higher = more potent) is 0.423. With TCATAGAACTGGATCAGCCGGA, the sensor-assay potency score (higher = more potent) was determined as 0.651.

TCACTCTTTTTGTAGCAGGGGT gave a sensor-assay potency score (higher = more potent) of -0.679. With TTGTCCTTCACTTGTGAGTGGA, the sensor-assay potency score (higher = more potent) was -0.193.

The target in a further test is SPATA5L1. The description is as above. The note with it: shRNA.
TTCTTGAACATCACATCCTGTC showed a sensor-assay potency score (higher = more potent) of -0.27. Still for that read-out and setting: to TTGAACATCACATCCTGTCTTG belongs 0.227; to TAATCTTCCAGGTCGTAACAAA, -1.18; to TTGCTTGTCGAAATATCTGAGA, -0.878. With TTGTCTTAAGTCCAACACCATC, the sensor-assay potency score (higher = more potent) is -1.76. The same measure, in the same setting: with TTAACTTCAGTTTTACATCTTC the figure was 0.121.

For AAAAACTTCTTGAAACTCCTGT, the sensor-assay potency score (higher = more potent) is 1.07. TATCTAATCTTCCAGGTCGTAA had a sensor-assay potency score (higher = more potent) of -0.994. Turning to TAGATGATCTTATCTAATCTTC, the sensor-assay potency score (higher = more potent) was -0.209.

Consider TGATCTTATCTAATCTTCCAGG, for which the sensor-assay potency score (higher = more potent) is -0.767. Same read-out and setting: to TTATCTAATCTTCCAGGTCGTA belongs -0.899; to TTCTGAATCTCCAACAAACGGT, -0.635.
